# About 7,900 targets were measured; listed, in parts, are those with a hit and a random draw of the rest. About 0.6% of all pairs of compound and target were hits. Unmarked numbers belong to inactive results.
# What was measured:
# Test in all cases: log2 fold change, soluble protein after heating vs DMSO (PISA); higher = thermal stabilisation; K562 cells, 10 uM, 30 min; active = over 0.2 and 3.5 SD of the protein, either way, in both replicates (recomputed)
# erlotinib = compound: C#Cc1cccc(Nc2ncnc3cc(OCCOC)c(OCCOC)cc23)c1 [erlotinib]
# Procedure, shortened: (§1)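 K562 cells at 2×10^6 cells/mL were given 10 μM compound for 30 min. Aliquots then went through 3 min of heating across 48°C-58°C, were pooled, and were extracted in PBS with 0.5% NP-40 at 4°C, and the supernatant after 21,000xg for 90 min was quantified by TMTpro 16plex LC-MS/MS with channel sums equalised. Thermal stability relative to control samples, from duplicates, is given as log2 fold change.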
# [1] = compound: C/C(=N\NC(=O)C1=CC(=CC=C1)S(=O)(=O)N2CCOCC2)/C3=C(C=CC(=C3)Cl)O
# Procedure, shortened: as §1
# [2] = compound: C1=CC(=C(C=C1Cl)C2=NC3=NC=CN=C3C(=N2)NC4=CC=NC=C4)F
# Procedure, shortened: as §1
# [3] = compound: C1=CC(=CC=C1C2=NC3=C(N2)C=C(C=C3)C(=O)N)OC4=CC=C(C=C4)Cl
# Procedure, shortened: as §1
# [4] = compound: C1=CC2=C(C=CC(=C2)/C=C\3/C(=O)NC(=NCC4=CC=CS4)S3)N=C1
# Procedure, shortened: as §1
# [5] = compound: C1=CC2=NC=CN=C2C=C1/C=C/3\C(=O)NC(=O)S3
# Procedure, shortened: as §1
# [6] = compound: C1=CC=C(C=C1)C2=NC(=C(N2)C3=CC=NC=C3)C4=CC(=C(C=C4)Cl)O
# Procedure, shortened: as §1
# [7] = compound: C1=CC=C2C(=C1)C3=NNC4=CC=CC(=C43)C2=O
# Procedure, shortened: as §1
# [8] = compound: C1CCN(C1)C(=O)NC2=CC=CC(=C2)NC3=NC=C(C(=N3)NCCC4=CN=CN4)Br
# Procedure, shortened: as §1
# [9] = compound: C1CN(CCC1(CC2=CC=C(C=C2)Cl)N)C3=NC=NC4=C3C=CN4
# Procedure, shortened: as §1
# Chain of UniProt Q96GA3 (Q96GA3 whole entry, looked up): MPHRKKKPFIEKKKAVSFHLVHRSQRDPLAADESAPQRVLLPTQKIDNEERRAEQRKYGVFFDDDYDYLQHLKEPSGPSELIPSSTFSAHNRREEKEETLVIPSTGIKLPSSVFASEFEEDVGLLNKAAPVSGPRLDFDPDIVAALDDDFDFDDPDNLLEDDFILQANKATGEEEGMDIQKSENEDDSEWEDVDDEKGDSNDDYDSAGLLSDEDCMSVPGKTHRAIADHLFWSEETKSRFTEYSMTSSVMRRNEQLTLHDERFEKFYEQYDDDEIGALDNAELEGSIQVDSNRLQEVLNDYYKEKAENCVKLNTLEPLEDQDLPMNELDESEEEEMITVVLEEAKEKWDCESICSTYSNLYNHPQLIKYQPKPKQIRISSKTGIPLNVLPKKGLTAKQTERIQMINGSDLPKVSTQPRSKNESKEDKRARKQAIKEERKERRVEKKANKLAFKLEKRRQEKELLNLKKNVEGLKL
# Chain of UniProt Q86V48 (Q86V48 whole entry, looked up): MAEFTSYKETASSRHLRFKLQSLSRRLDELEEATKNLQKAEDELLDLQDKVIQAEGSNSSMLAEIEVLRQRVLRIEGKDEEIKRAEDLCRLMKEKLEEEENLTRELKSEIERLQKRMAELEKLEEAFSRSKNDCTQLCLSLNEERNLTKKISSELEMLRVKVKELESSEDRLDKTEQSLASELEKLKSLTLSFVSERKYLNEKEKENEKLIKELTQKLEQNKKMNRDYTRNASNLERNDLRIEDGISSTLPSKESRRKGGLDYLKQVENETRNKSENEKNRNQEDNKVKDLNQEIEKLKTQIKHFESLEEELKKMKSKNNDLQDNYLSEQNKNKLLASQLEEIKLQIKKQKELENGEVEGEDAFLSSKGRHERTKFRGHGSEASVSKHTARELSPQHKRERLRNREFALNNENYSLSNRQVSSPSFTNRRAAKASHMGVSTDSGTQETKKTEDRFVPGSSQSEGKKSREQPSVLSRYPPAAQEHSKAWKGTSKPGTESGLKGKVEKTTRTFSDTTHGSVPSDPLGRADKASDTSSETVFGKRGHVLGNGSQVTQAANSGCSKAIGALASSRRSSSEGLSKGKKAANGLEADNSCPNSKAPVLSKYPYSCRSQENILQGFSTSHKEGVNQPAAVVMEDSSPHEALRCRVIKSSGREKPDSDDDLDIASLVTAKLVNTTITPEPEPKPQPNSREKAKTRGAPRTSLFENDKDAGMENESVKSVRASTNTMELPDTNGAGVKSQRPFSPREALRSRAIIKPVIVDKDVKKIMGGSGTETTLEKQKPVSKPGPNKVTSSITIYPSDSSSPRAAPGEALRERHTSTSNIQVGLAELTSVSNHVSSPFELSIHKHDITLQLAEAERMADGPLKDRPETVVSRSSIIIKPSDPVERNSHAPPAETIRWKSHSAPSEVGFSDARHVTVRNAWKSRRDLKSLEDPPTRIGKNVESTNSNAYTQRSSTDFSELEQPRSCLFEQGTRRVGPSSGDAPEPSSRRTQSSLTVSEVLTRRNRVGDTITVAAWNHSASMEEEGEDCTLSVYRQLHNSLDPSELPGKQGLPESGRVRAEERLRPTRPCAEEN
# Chain of UniProt Q14693 (Q14693 whole entry, looked up): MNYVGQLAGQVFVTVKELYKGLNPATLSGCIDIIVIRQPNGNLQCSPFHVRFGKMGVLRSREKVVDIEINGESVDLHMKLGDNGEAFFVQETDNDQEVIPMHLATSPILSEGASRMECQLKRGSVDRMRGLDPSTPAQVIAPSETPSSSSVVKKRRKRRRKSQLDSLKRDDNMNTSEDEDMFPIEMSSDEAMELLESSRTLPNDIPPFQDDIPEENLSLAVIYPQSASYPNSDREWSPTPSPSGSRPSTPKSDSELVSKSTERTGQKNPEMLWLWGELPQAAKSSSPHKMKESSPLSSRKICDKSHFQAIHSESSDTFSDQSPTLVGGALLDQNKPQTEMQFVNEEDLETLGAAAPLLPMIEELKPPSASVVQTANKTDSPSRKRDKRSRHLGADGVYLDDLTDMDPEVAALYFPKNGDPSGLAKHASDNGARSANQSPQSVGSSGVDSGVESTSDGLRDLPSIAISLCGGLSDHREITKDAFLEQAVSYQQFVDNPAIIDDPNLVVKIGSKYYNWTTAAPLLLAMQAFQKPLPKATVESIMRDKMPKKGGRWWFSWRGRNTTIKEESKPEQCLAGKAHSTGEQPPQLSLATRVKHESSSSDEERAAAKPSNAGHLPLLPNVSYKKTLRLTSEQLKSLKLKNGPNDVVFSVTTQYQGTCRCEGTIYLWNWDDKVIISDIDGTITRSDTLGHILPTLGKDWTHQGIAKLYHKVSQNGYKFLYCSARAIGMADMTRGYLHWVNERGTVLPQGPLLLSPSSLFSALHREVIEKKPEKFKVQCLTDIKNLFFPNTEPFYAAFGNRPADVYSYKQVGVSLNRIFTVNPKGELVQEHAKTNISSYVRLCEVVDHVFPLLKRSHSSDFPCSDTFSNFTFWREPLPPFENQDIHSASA
# Chain of UniProt Q5XKP0 (Q5XKP0 whole entry, looked up): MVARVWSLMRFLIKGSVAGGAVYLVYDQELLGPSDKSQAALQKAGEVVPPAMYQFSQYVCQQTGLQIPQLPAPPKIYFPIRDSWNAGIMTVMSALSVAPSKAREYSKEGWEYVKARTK
# Chain of UniProt Q96PC5 (Q96PC5 whole entry, looked up): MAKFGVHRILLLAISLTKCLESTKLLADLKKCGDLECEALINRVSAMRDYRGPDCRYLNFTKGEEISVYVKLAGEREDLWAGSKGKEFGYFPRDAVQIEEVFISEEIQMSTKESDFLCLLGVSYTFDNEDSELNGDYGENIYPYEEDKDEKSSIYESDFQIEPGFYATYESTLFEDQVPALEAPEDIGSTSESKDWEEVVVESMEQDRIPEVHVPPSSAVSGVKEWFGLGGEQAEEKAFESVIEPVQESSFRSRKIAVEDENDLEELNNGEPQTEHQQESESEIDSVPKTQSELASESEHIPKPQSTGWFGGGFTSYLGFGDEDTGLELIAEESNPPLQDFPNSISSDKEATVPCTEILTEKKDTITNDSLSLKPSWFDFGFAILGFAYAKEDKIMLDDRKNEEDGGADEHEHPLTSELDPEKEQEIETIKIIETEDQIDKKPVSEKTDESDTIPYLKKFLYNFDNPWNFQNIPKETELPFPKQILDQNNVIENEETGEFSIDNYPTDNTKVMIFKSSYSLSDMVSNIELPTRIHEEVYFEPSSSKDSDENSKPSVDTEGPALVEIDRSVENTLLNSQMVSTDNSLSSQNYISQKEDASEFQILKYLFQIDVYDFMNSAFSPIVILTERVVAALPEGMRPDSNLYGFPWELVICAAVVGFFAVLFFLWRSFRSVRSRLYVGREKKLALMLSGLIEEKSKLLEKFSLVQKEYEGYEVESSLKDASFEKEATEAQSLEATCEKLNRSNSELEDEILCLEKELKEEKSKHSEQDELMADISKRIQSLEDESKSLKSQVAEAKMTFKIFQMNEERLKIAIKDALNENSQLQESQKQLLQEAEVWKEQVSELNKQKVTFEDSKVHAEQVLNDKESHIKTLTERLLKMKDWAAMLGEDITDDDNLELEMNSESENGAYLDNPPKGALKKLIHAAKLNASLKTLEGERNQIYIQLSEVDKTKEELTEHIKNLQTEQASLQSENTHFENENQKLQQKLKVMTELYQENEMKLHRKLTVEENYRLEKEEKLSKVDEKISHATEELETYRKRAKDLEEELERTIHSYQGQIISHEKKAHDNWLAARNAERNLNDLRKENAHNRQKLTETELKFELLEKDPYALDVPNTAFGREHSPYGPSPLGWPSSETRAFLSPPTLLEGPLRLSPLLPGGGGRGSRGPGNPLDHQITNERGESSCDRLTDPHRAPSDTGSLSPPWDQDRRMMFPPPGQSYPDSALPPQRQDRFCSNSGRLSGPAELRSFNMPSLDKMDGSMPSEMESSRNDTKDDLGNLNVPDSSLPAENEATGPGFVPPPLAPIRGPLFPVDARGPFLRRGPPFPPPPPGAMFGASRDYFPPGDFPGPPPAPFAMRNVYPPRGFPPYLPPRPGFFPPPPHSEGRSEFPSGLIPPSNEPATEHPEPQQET
# Chain of UniProt Q9NYL2 (Q9NYL2 whole entry, looked up): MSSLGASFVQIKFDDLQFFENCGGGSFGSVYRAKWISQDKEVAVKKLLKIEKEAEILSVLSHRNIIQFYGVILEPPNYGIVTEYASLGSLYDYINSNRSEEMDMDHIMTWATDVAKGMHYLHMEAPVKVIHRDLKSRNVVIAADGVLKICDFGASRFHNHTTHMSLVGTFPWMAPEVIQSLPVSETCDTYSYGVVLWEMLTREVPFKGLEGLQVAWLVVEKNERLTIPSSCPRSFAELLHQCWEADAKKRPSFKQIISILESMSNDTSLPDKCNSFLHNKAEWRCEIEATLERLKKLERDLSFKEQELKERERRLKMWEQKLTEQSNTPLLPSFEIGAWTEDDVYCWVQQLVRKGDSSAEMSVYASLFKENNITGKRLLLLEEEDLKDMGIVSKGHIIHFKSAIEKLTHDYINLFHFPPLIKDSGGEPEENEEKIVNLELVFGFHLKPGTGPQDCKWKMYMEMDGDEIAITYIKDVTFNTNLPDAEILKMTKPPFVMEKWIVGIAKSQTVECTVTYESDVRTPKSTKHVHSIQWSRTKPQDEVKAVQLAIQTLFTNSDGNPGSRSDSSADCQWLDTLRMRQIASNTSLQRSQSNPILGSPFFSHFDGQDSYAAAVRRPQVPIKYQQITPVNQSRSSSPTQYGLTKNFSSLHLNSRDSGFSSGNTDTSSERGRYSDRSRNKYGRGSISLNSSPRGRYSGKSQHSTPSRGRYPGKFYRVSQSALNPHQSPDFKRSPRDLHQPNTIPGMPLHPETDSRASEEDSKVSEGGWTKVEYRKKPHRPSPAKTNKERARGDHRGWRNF
# Chain of UniProt O15243 (O15243 whole entry, looked up): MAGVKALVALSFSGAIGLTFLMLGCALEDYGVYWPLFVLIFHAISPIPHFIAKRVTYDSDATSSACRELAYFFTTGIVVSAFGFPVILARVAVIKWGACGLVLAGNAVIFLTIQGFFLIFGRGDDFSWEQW
Target,log2 fold change (erlotinib),log2 fold change [1],log2 fold change [2],log2 fold change [3],log2 fold change [4],log2 fold change [5],log2 fold change [6],log2 fold change [7],log2 fold change [8],log2 fold change [9]
LONP2 (UniProt Q86WA8),0.07,-0.111,0.263,0.131,-0.021,0.065,0.168,0.067,-0.037,-0.002
IRF2BPL (UniProt Q9H1B7),-0.021,0.023,0.068,0.04,-0.03,0.064,0.089,0.025,-0.041,-0.022
KIF2C (UniProt Q99661),0.036,0.09,0.036,0.021,0.01,-0.004,0.043,0.019,-0.031,-0.103
LDAH isoform 2 (UniProt Q9H6V9),0.116,0.052,-0.101,-0.041,0.047,0,0.018,0,0.06,-0.006
MICOS13 (UniProt Q5XKP0),0.008,0.018,0.053,-0.007,0.001,0.039,0.051,0.052,0.007,0.023
INPP5B (UniProt P32019),-0.027,0.056,0.071,-0.052,0.055,-0.018,0.026,-0.04,-0.064,-0.039
KLC2 (UniProt Q9H0B6),0.036,0.063,0.008,-0.044,0.078,0.025,-0.039,0.006,-0.063,-0.007
LEMD2 (UniProt Q8NC56),0.04,0.007,-0.054,-0.002,0.11,0.001,0.042,0.008,-0.016,0.046
IL10RB (UniProt Q08334),0.05,-0.089,-0.106,0.053,0,-0.03,,0.029,0.037,0.075
IRAK4 (UniProt Q9NWZ3),0.041,-0.009,0.068,-0.038,0.059,-0.023,0.011,-0.004,0.069,-0.074
JMJD6 isoform 3 (UniProt Q6NYC1),-0.009,0.011,0.039,0.044,0.051,0.03,0.107,-0.037,-0.007,0.181
IL27RA (UniProt Q6UWB1),-0.082,0.04,-0.147,0.007,0.021,0.048,0.064,0.068,-0.011,0.075
LAMP2 (UniProt P13473),0.035,0,0.088,0.031,0.002,0.101,-0.013,-0.01,-0.013,0.039
MEAK7 (UniProt Q6P9B6),0.015,-0.005,0.023,0.054,0.069,0.014,-0.062,0.092,-0.042,-0.017
MAP3K20 isoform 2 (UniProt Q9NYL2),-0.002,-0.128,0.051,0.052,-0.091,,,-0.168,-0.004,0.007
MELK (UniProt Q14680),0.067,-0.067,0.018,0.027,0.033,0.009,,0.031,-0.027,-0.086
KIAA1324L (UniProt A8MWY0),0.036,-0.077,0.003,0.05,0.092,-0.068,0.003,-0.042,-0.03,0.064
LTV1 (UniProt Q96GA3),-0.079,-0.073,-0.275,0.041,-0.037,0.013,-0.055,0.046,0.143,-0.284
KDM3B (UniProt Q7LBC6),0.029,0.051,0.083,-0.019,0,0.043,0.029,-0.015,-0.03,0.008
MAP4K5 (UniProt Q9Y4K4),-0.001,0.057,0.05,0.051,0.143,-0.025,-0.039,,-0.083,0.152
ITPRIP (UniProt Q8IWB1),0.012,-0.086,0.052,0.034,-0.05,0.01,-0.085,-0.094,-0.02,0.012
IMMT isoform 4 (UniProt Q16891),-0.027,0.026,0.057,-0.006,-0.021,0.011,0.012,0.001,0.012,-0.013
LUC7L3 (UniProt O95232),0.011,0.033,-0.018,0.042,-0.093,-0.02,-0.043,-0.104,-0.002,-0.037

Target,log2 fold change (erlotinib),log2 fold change [1],log2 fold change [2],log2 fold change [3],log2 fold change [4],log2 fold change [5],log2 fold change [6],log2 fold change [7],log2 fold change [8],log2 fold change [9]
MICU1 isoform 3 (UniProt Q9BPX6),-0.02,-0.026,-0.022,0.002,-0.009,0.007,-0.054,0.008,0.013,-0.015
MDC1 (UniProt Q14676),0.056,-0.284,-0.184,0.025,0,0.057,0.177,-0.094,-0.139,0.072
MED17 (UniProt Q9NVC6),0.017,0.064,-0.077,0.072,-0.083,,0.094,-0.034,-0.194,-0.047
LUM (UniProt P51884),-0.147,-0.043,0.095,0.039,0.063,,-0.057,-0.068,0.185,0.307
MAP3K20 (UniProt Q9NYL2),0.014,-0.013,-0.009,0.043,-0.009,0.038,-0.011,-0.106,-0.046,-0.036
MIA2 (UniProt Q96PC5),0.01,0.044,0.04,-0.044,-0.033,0.035,0.021,-0.092,0.003,0.041
LEPROT (UniProt O15243),0.06,0.034,0.081,0.088,0.119,,,-0.058,-0.011,0.001
LYN isoform 2 (UniProt P07948),-0.387,0.117,-0.234,-0.152,0.146,,,-0.163,,
MAST4 (UniProt O15021),-0.016,0.101,0.082,0.054,0.032,0.048,-0.086,-0.02,-0.007,-0.094
ITGA2B (UniProt P08514),-0.046,-0.051,0.023,0.06,-0.023,,0,-0.133,0.065,-0.13
IPO13 (UniProt O94829),-0.045,-0.018,0.05,-0.037,0.025,0.021,-0.059,-0.033,0.013,-0.062
LRRFIP1 isoform 4 (UniProt Q32MZ4),-0.122,-1.2 (active),-0.121,-0.006,-0.045,,,0.072,,
LUC7L (UniProt Q9NQ29),-0.084,0.043,-0.092,0.114,-0.062,-0.003,-0.105,-0.016,-0.016,-0.035
LPIN1 isoform 7 (UniProt Q14693),0.027,0.068,0.059,-0.043,-0.001,-0.102,-0.031,0.015,-0.033,0.025
IPO11 isoform 2 (UniProt Q9UI26),-0.063,0.066,0.074,0.013,0.016,0.038,0.011,-0.023,0.001,-0.009
LUZP1 (UniProt Q86V48),-0.094,-0.035,-0.328,-0.01,-0.131,-0.095,-0.091,-0.187,-0.06,-0.297
MED16 (UniProt Q9Y2X0),-0.019,-0.085,0.065,-0.038,0.038,0.051,-0.067,-0.155,0.034,-0.046
MAGED1 isoform 2 (UniProt Q9Y5V3),0.024,0.044,-0.311,-0.059,-0.064,,,-0.012,,
KEL (UniProt P23276),0.011,0.042,0.008,0.13,-0.005,0.147,-0.029,-0.067,-0.013,-0.001
LAMP2 isoform 2 (UniProt P13473),-0.072,0.02,0.041,0.082,-0.022,0.088,,-0.007,0.018,0.049
MBLAC1 (UniProt A4D2B0),0.074,-0.042,,0.026,0.036,0.019,0.002,-0.024,,
KPNA1 (UniProt P52294),-0.042,0.09,-0.053,-0.037,-0.011,0.009,0.035,-0.061,-0.032,-0.07
LGALS8 isoform 2 (UniProt O00214),-0.011,-0.034,-0.282,0.062,-0.038,-0.059,,0.036,0.043,0.039

# Reference: the supplement of paper PMC10849652
